miR122 inh = miR-122 Renilla sensor signal increase in Huh7, primary screen, miR-122 inhibitor project, cell-based, single point, plate reader | 0.3% of 340,000 active | Huh7 miR-122 Renilla luciferase sensor, 48 h; neutral wells = 0, positive control = 100 | activation (reporter increase), % at 12.5 µM | AID 602342, 2012;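 active = mean replicate activation score at least 90 and every replicate individually at or above 90; inconclusive = only one of the two criteria met; inactive = neither criterion met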;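 also: higher luciferase means less miR-122 activity so hits act as miR-122 inhibitors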
HIV Env fusion = inhibitors of HIV-1 Env-driven cell-cell fusion, primary screen, HeLa-JRFL effector, CEM21 target cells, luciferase | 1.1% of 360,000 active | AID 651610, 2012 | inhibition, % at 12.3 µM;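 active = mean replicate inhibition score of at least 50 and every replicate individually at or above 50; inconclusive = only one of the two criteria met; inactive = mean below 50 and not all replicates reaching 50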;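 also: 0% = plate neutral controls and 100% = maraviroc near 300 nM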
EWS-Fli inh = EWS/Fli-driven NR0B1 reporter inhibitors, primary screen, A673 cells, NR0B1 luciferase, luminescence, MLPCN library; 0.67% of 350,000 active; viability-normalised; inhibition, % at 12.6 µM;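 active = mean inhibition of at least 50% after viability correction, with every replicate also passing that limit; inconclusive = mean reaches 50% but only one of two replicates passes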;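 also: firefly luciferase signal divided by Alamar Blue viability fluorescence both relative to DMSO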
C2C12 statin = suppressors of statin myotoxicity in C2C12 myotubes, primary screen, cell-based, single point, plate reader; C2C12 myotubes + simvastatin, ATP luminescence, 48 h; scaled: DMSO 0, geranylgeraniol control 100; 0.78% of 330,000 active; rescue of ATP level, % at 7.49 µM; AID 602340, 2012;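 active = mean ATP rescue above about 67%, or every replicate alone reaching that limit, limit read from the data, passing the limit was not always enough; inconclusive = no clear call, values can overlap the other calls; inactive = mean under the limit and some replicate under it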;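 also: myotubes were challenged with 10 µM simvastatin during compound exposure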
INS-1E GSIS act = GLuc luminescence reporter in INS-1E cells, primary screen for activators of glucose-dependent secretion of insulin; INS-1E GLuc reporter insulin secretion, 2-3 h; activation, % at 16.6 µM; 0.61% of 370,000 active;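 active = lowest replicate activation of at least 40%, so every replicate reaches that level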;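 also: 0% = median of neutral control wells and 100% = median of IBMX positive control wells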
PAX8 inh HTS = inhibitors of PAX8-driven TPO luciferase reporter, primary screen, RMG-I cells, single concentration; 1.2% of 360,000 active; SteadyGlo, 24 h; inhibition, % at 12.6 µM; AID 652154, 2013;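 active = mean replicate inhibition at least 60% with every replicate also reaching 60%; inconclusive = only one of the two criteria is met; inactive = mean below 60% and not all replicates reaching 60%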;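 also: luciferase light reporting Pax8 driven TPO promoter activity; plate controls were median of neutral control wells for no effect and mitoxantrone controls for full effect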
An asterisk follows results filed as active; [ ] = remark or other dose. Most compounds without a hit are left out; they make up all but 3.1% or so of the library.

What do the screens show for `CCOC(=O)c1cc(=O)n(Cc2ccccc2C)c2ccccc12`?
miR122 inh: -2; EWS-Fli inh: -2; C2C12 statin: 103*; INS-1E GSIS act: -11

What do the screens show for `Cc1ccc(NC(=O)c2cc(C)n(-c3ccccc3)c2C)cc1`?
miR122 inh: 12; HIV Env fusion: -202; EWS-Fli inh: 69*; PAX8 inh HTS: 19

How did Cc1noc(C)c1S(=O)(=O)N(C)C[C@H]1OCCCC[C@@H](C)Oc2ccc(NS(=O)(=O)c3ccc(Cl)cc3)cc2C(=O)N([C@@H](C)CO)C[C@H]1C do in these assays?
miR122 inh: -5[16.7 µM]; HIV Env fusion: 10[16.7 µM]; EWS-Fli inh: 9; INS-1E GSIS act: -23; PAX8 inh HTS: 76*

Results for COc1ccc(C2CC(=O)Oc3c(C(CCN4CCCCC4)c4ccc(N(C)C)cc4)c(OC)cc(OC)c32)cc1 (configuration not stated) ?
miR122 inh: 5; HIV Env fusion: 0; EWS-Fli inh: -7; C2C12 statin: 121*; PAX8 inh HTS: -1

Results for CCSc1ncnc2sc3c(c12)CCC3 ?
miR122 inh: -2; HIV Env fusion: -78; C2C12 statin: 2; INS-1E GSIS act: 43*

What do the screens show for `CN1CCN(c2ccc(NC(=S)NC(=O)c3cccc4ccccc34)cc2)CC1`?
miR122 inh: 2; HIV Env fusion: -16; EWS-Fli inh: 65*; C2C12 statin: 7; INS-1E GSIS act: 7; PAX8 inh HTS: -14

How did CO[C@@H]1CN(C)C(=O)c2ccc(NS(C)(=O)=O)cc2OC[C@H](C)N(CC2CCCCC2)C[C@@H]1C do in these assays?
HIV Env fusion: -15[16.7 µM]; EWS-Fli inh: 1; C2C12 statin: 8; INS-1E GSIS act: -2

How did C[C@H](CO)N1C[C@H](C)[C@@H](CN(C)Cc2ccc(Cl)c(Cl)c2)Oc2ccc(NS(=O)(=O)c3ccccc3)cc2CC1=O do in these assays?
miR122 inh: -3[16.7 µM]; HIV Env fusion: -5[16.7 µM]; EWS-Fli inh: -8; C2C12 statin: 18; INS-1E GSIS act: -27; PAX8 inh HTS: 83*

What do the screens show for `C[C@@H]1CCCCO[C@@H](CN(C)Cc2ccc(C(F)(F)F)cc2)[C@H](C)CN([C@@H](C)CO)C(=O)c2cc(NC(=O)Nc3ccc(F)cc3)ccc2O1`?
miR122 inh: -2[16.7 µM]; HIV Env fusion: 42[16.7 µM]; EWS-Fli inh: 10; INS-1E GSIS act: 3; PAX8 inh HTS: 86*

Results for Cc1noc(C)c1S(=O)(=O)N(C)C[C@@H]1Oc2ccc(NC(=O)Nc3ccccc3)cc2CC(=O)N([C@@H](C)CO)C[C@@H]1C ?
miR122 inh: 4[16.7 µM]; HIV Env fusion: 85*[16.7 µM]; EWS-Fli inh: -13; C2C12 statin: -29; INS-1E GSIS act: -13; PAX8 inh HTS: -9

Results for CN(C)CCCN(C(=O)c1ccc([N+](=O)[O-])s1)c1nc2cc3c(cc2s1)OCCO3 ?
miR122 inh: -1; HIV Env fusion: -11; C2C12 statin: 6; INS-1E GSIS act: 9; PAX8 inh HTS: -22

What do the screens show for `O=C(COC(=O)c1cccnc1Cl)Nc1cc(S(=O)(=O)N2CCCCC2)ccc1Cl`?
HIV Env fusion: 9; EWS-Fli inh: -8; INS-1E GSIS act: -23; PAX8 inh HTS: 2

How did Cc1cc(=O)n2c(C)n[nH]c2n1 do in these assays?
miR122 inh: 1; C2C12 statin: 120*; INS-1E GSIS act: 31

What do the screens show for `C[C@@H]1CN([C@H](C)CO)C(=O)c2cc(NC(=O)Nc3ccc4c(c3)OCO4)ccc2O[C@@H](C)CCCCO[C@H]1CN(C)Cc1ccc(Cl)c(Cl)c1`?
miR122 inh: 0[16.7 µM]; HIV Env fusion: 63*[16.7 µM]; EWS-Fli inh: 4; INS-1E GSIS act: 7

How did COCCNC(=O)C[C@H]1C[C@@H]2c3cc(NC(=O)C4CCC4)ccc3O[C@@H]2[C@@H](CO)O1 do in these assays?
miR122 inh: 3[16.7 µM]; HIV Env fusion: 3[16.7 µM]; EWS-Fli inh: -9; C2C12 statin: -7; INS-1E GSIS act: 16; PAX8 inh HTS: -17

How did C=CCN1C(=O)C(C)(C)N(C(C)=O)c2ccccc21 do in these assays?
HIV Env fusion: -4; EWS-Fli inh: -9; INS-1E GSIS act: 0; PAX8 inh HTS: -10

How did COc1ccc(/C=C2\Cc3ccccc3C2=O)cc1OC do in these assays?
miR122 inh: 0; HIV Env fusion: -2; EWS-Fli inh: -137; C2C12 statin: 20; INS-1E GSIS act: 6; PAX8 inh HTS: -7

What do the screens show for `CCOC(=O)N(C)C[C@H]1OCc2cn(nn2)CCCC(=O)N([C@@H](C)CO)C[C@H]1C`?
miR122 inh: -2[16.7 µM]; HIV Env fusion: 9[16.7 µM]; EWS-Fli inh: -2; C2C12 statin: 5; INS-1E GSIS act: 24

What do the screens show for `C[C@@H]1CN([C@H](C)CO)S(=O)(=O)c2ccc(C#Cc3ccccc3F)cc2O[C@H]1CN(C)CC1CCOCC1`?
HIV Env fusion: 20[16.7 µM]; EWS-Fli inh: 21; C2C12 statin: -7; INS-1E GSIS act: -14; PAX8 inh HTS: 42

Results for CCCC(O)(CCC)C(=O)NN1CCCCC1 ?
miR122 inh: -4; EWS-Fli inh: -2; INS-1E GSIS act: 10

How did COC(=O)c1cc(S(=O)(=O)NCCc2ccccc2)c[nH]1 do in these assays?
miR122 inh: 18; HIV Env fusion: -4; EWS-Fli inh: -6; C2C12 statin: 120*; INS-1E GSIS act: 5; PAX8 inh HTS: -5

Results for CCOc1ccc(C(=O)NCc2ccccc2)cc1Br ?
miR122 inh: -1; EWS-Fli inh: -11; PAX8 inh HTS: 79*

Results for CCCC(=O)N1CC2(C1)CN(C(=O)Cc1ccccn1)[C@@H](CO)c1[nH]c3cc(OC)ccc3c12 ?
EWS-Fli inh: -4; INS-1E GSIS act: 8

How did COC(=O)[C@]12C[C@H](CC(=O)NCCC(C)C)C(=O)N(CCC3=CCCCC3)C1=C[C@H](C(C)(C)C)O[C@@H]2C do in these assays?
HIV Env fusion: 59*; EWS-Fli inh: 3; PAX8 inh HTS: 24

What do the screens show for `Cc1ccc(S(=O)(=O)N(C)C[C@@H]2Oc3ccc(NC(=O)Nc4c(C)noc4C)cc3C(=O)N([C@H](C)CO)C[C@H]2C)cc1`?
miR122 inh: -3[16.7 µM]; HIV Env fusion: 11[16.7 µM]; EWS-Fli inh: 0; C2C12 statin: -12; INS-1E GSIS act: 5; PAX8 inh HTS: 6

How did O=C1N=C(N2CCc3ccccc3C2)S/C1=C\c1cccc(O)c1 do in these assays?
miR122 inh: 109*; HIV Env fusion: -13; EWS-Fli inh: -3; INS-1E GSIS act: -12; PAX8 inh HTS: -21

What do the screens show for `CCCCc1c(-c2ccccc2OC)ncn1C(C)c1ccc(Cl)cc1` (configuration not stated)?
HIV Env fusion: -8; EWS-Fli inh: 11; INS-1E GSIS act: 55*; PAX8 inh HTS: 16
